Data taken from PubChem BioAssay (Tox21).
Inconclusive results are not listed. A number with no mark means an inactive call. Calls follow the shape of the dose curve; as a rule, active = well fitted activation curve with a large enough effect in the signal ratio in the repeat runs (not every such curve was filed as active); inconclusive = weak or mixed curves; inactive = flat fitted curve, though single readings scatter; the % refers to the signal ratio.

Experiment: qHTS assay to identify small molecule agonists of H2AX (AID 1224845)
Settings: CHO-K1 phospho-H2AX Ser139 HTRF, 3 h; series mostly up to 154 µM; activation (H2AX phosphorylation): at the top concentration
Excerpt: National Center for Advancing Translational Sciences [NCATS]
NIH Chemical Genomics Center [NCGC]
U.S. Environmental Protection Agency [EPA]
National Institutes of Environmental Health Sciences [NIEHS]
National Toxicology Program [NTP]
U.S. Food and Drug Administration [FDA]
HTRF phospho-H2AX (Ser139) assay (Cisbio Bioassays, US) enables the quantitative detection of the histone variant H2AX when phosphorylated on serine 139. When double-stranded DNA breaks, either by ionizing radiation or endogenous physiological processes, H2AX becomes phosphorylated at Ser139. This phospho-Ser139 serves as a sensitive biomarker for the detection of such breaks, localizing the site of DNA repair. So, HTRF phospho-H2AX Ser139 is a pertinent assay to study genome stability, the cell cycle, DNA repair, and it serves as a biomarker for cancer, and to understand aging. Wild type CHO-K1 cells were used to identify the inducers of Phospho-H2AX Ser 139 from the Tox21 10K compound collections.
Tox21 Assay Protocol Summary:
The CHO-K1 cells suspended in culture medium containing 10% FBS were dispensed at 1000 cells/ 3 ul/well in 1536-well white wall/solid bottom plates (Greiner Bio-One North America, NC) using a Multidrop Combi (Thermo Fisher Scientific Inc., Waltham, MA). After the assay plates were incubated at 37C overnight, 23 nl of compounds at 15 concentrations (from 5-48 columns) or positive control (from 1 to 4 columns) were transferred to the assay plates using a Pintool station (Wako, San Diego, CA) into each well resulting in a final DMSO concentration of 0.76%. After 3hr incubation at 37C, 1 uL/well Supplemented Lysis buffer (diluted 100 fold blocking reagent in lysis buffer) (HTRF Phospho-H2A.X (S139) Assay kit from Cisbio US Inc., Bedford, MA) was added using a Flying Reagent Dispenser (FRD) (Aurora Discovery, CA). After 10sec spin at 1000 rpm in a plate centrifuge, the assay plates were incubated at room temperature for 30 min. Then followed by the addition of 1 uL/well detection buffer (containing a mixture of two antibodies, one labeled with cryptate, Anti pH2AX (S139)-K and another labeled with d2, Anti H2AX-d2) using FRD. After incubation at room temperature for 24 hr, the time resolved fluorescence at excitation 320 nm and emissions at 665 nm and 620 nm was measured using an Envision plate reader (PerkinElmer, Waltham, MA).
% is scaled to controls: 0 for no effect and ±100 for the full control effect.

Compound	activation (H2AX phosphorylation)
O=C(Nc1ccc2c(c1)Cc1ccccc1-2)C(F)(F)F	-0.841%
C=Cc1ccc(C=C)cc1	-0.67%
CCOC(C)OCC	-0.382%
CCN(CC)CC(=O)OCC(=O)[C@@]1(O)CC[C@H]2[C@@H]3CCC4=CC(=O)CC[C@]4(C)[C@H]3[C@@H](O)C[C@@]21C	-1.46% [at 70.9 µM]
COC(=O)C(C)(C)C	-1.67%
C=C(C)C(=O)OCCCCCCCCCCOC(=O)C(=C)C	-1.09%
CCOC(=O)CC(O)(CC(=O)OCC)C(=O)OCC	-1.91%
CC(COc1ccccc1)NC(C)C(O)c1ccc(O)cc1 (stereo not given)	-0.255% [at 70.9 µM]
CC(CC(C#N)(c1ccccc1)C(C)C)N(C)C (stereo not given)	-2.21% [at 70.9 µM]
OCC(O)c1ccccc1 (stereo not given)	-3.66%
CCCCOC(=O)CC#N	-3.78%
CC1(COc2ccc(CC3SC(=O)NC3=O)cc2)CCCCC1 (stereo not given)	-0.78% [at 70.9 µM]
CCCCCCCCOCCCN	-3.57%
O=C(OCCN1CCOCC1)c1cccnc1Nc1cccc(C(F)(F)F)c1	-1.74% [at 70.9 µM]
CCCC(=O)OCc1ccccc1	0.171%
CC1(C)C(=O)NC(=O)N1CO	-1.29%
O=C(O)c1cc(C(=O)O)c(C(=O)O)cc1C(=O)O	-1.99%
O=C(O)c1ccccc1[N+](=O)[O-]	-0.0853%
COc1ccc(C(=O)Nc2ccccc2)cc1[N+](=O)[O-]	-0.979%
CC(=O)CC/C=C(\C)CC/C=C(\C)CC/C=C(\C)CCC=C(C)C	-2.34% [at 70.9 µM]

Compound	activation (H2AX phosphorylation)
CC(C)(C)c1ccc(CCC=O)cc1	-0.015%
CC(CCl)OC(C)CCl (stereo not given)	-0.173%
NC(=O)c1ccccc1C(N)=O	8.49%
OCCCO	-0.0054%
Cc1c(-c2cccnc2)c2ccccc2n1CCCCC(=O)O	-0.0094%
CCCCCCCCC(=O)OCC(C)OC(=O)CCCCCCCC (stereo not given)	-0.446%
C=CC(C)(O)CC/C=C(/C)CCC=C(C)C (stereo not given)	-2.8%
CCC(C)C1N=C(C)C(C)S1 (stereo not given)	-0.682%
COc1cc(CNC(=O)CCCC/C=C/C(C)C)ccc1O	0.383%
Nc1ccc(C(=O)Oc2ccccc2)c(O)c1	-0.0306% [at 70.9 µM]
CC(C)(Cc1c[nH]c2ccccc12)NCC(O)COc1ccccc1C#N (stereo not given)	-5.96% [at 70.9 µM]
CC(C)CC(C)(C)C	-1.37%
CCc1c(C)[nH]c2c1C(=O)C(CN1CCOCC1)CC2 (stereo not given)	-0.501% [at 70.9 µM]
CCCCCC1CCC(=O)O1 (stereo not given)	-1.1%
O=C(NC1CCN(CCc2c[nH]c3ccccc23)CC1)c1ccccc1	-2.86% [at 70.9 µM]
O=Cc1ccc([N+](=O)[O-])cc1	-2.5%
O=C(Cl)c1ccc(F)c(Cl)c1	2.9%
CCC(=O)O[C@]1(C(=O)COC)[C@@H](C)C[C@H]2[C@@H]3CCC4=CC(=O)C=C[C@]4(C)C3(F)[C@@H](O)C[C@@]21C (stereo not given in full)	0.471% [at 70.9 µM]
O=C(O)CCc1nc2ccccc2[nH]1	1.2% [at 70.9 µM]
N#Cc1ccc(CC(=O)c2cccc(C(F)(F)F)c2)cc1	-3.58%
